# Results reported in PubChem BioAssay (NCI).
# The panel holds about 79,000 compounds, 15% with a hit somewhere; the sample as a whole holds those more often. A number with no mark means an inactive call. The source made the active and inactive calls. No stated cut-off is given here; in the data, active means growth inhibition above about 70%; inactive means the rest. Where a SMILES comes first, the peptide text is derived from it. The star is where a group is joined. Boc = CC(C)(C)OC(=O)*; OBn = c1ccc(CO*)cc1; Bn = c1ccc(C*)cc1
# Tests used:
# [1] = NCI Yeast Anticancer Drug Screen. Data for the rad50 strain (AID 155);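 further: 0% = growth of vehicle-only cultures of the same strain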; conditions: S. cerevisiae rad50 strain growth inhibition; at 50.0 µM; active compounds read high
# Outline: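 Vehicle-treated cultures provide the reference for the growth inhibition reported for compound-exposed, repair-deficient yeast.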
# [2] = NCI Yeast Anticancer Drug Screen. Data for the mec2-1 strain (AID 157); conditions: S. cerevisiae mec2-1 strain, at 50.0 µM, active compounds read high
# Outline: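 Readout is yeast growth inhibition, normalised to vehicle-treated controls, in the mec2-1 strain exposed to compound.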
# [3] = NCI Yeast Anticancer Drug Screen. Data for the sgs1 mgt1 strain (AID 161);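 further: 0% = growth of cultures given vehicle only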; conditions: S. cerevisiae sgs1 mgt1 strain, at 50.0 µM, active compounds read high
# Outline: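 Growth of a repair-deficient yeast mutant was monitored after compound treatment and expressed as inhibition relative to vehicle-treated cultures.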
# [4] = NCI Yeast Anticancer Drug Screen. Data for the cln2 rad14 strain (AID 165);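 further: 0% = growth equal to vehicle treated cultures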; conditions: S. cerevisiae cln2 rad14 strain, at 50.0 µM, active compounds read high
# Outline: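 Relative to vehicle controls, growth inhibition of compound-treated cln2 rad14 yeast was recorded.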
# [5] = NCI Yeast Anticancer Drug Screen. Data for the bub3 strain (AID 167); conditions: S. cerevisiae bub3 mutant strain, at 50.0 µM, active compounds read high
# Outline: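 Mutant yeast screening strain plus compound; vehicle-treated cultures serve as the 0% inhibition reference.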
# [6] = NCI Yeast Anticancer Drug Screen. Data for the mlh1 rad18 strain (AID 175); conditions: S. cerevisiae mlh1 rad18 strain growth inhibition; at 50.0 µM; active compounds read high
# Outline: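 Test agents were incubated with a yeast strain of defined genotype (DNA damage repair defect). Inhibition of growth was derived by comparison with vehicle-exposed cultures.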
Compound,growth inhibition [1],growth inhibition [2],growth inhibition [3],growth inhibition [4],growth inhibition [5],growth inhibition [6]
Cn1ncc2c(=S)nc[nH]c21,-15.2%,-4.9%,-2.5%,-18.2%,2.65%,-13.8%
Cc1cc(=O)[nH]c(NNC(C#N)c2c(O)ccc3ccccc23)n1 (configuration not stated),23.6%,13.2%,24.2%,-2.9%,1.45%,12.9%
COc1ccc(C(O)C(C)C(O)(C(F)(F)F)C(F)(F)F)cc1 (configuration not stated),70.5% (active),67.7%,89.3% (active),63.8%,72.7% (active),90% (active)
O=C(c1ccco1)C(O)c1ccccc1 (configuration not stated),1.3%,8.9%,-2.6%,-2.55%,-11.9%,5.95%
N#CCCOC(=O)Nc1cccc(Cl)c1,41.7%,15.4%,27.3%,7.3%,-7.2%,33.6%
COc1cc(C2c3cc4c(c(OS(=O)(=O)O)c3CC3COC(=O)C32)OCO4)cc(OC)c1OC (configuration not stated),6.3%,3.5%,-18.9%,-14.4%,15%,7.4%
C[C@@H]1S[C@H](c2c(F)cccc2Cl)n2c1nc1ccccc12,78.7% (active),82.7% (active),86.6% (active),82.2% (active),68.2%,78.1% (active)
CC(=O)OC1=CC(=O)N(C(=O)c2ccccc2)C1,-2.8%,-5.95%,-18.6%,-12.2%,3.2%,-6.55%
O=C(O)C(CSC(c1ccccc1)(c1ccccc1)c1ccccc1)Nc1ccccc1[N+](=O)[O-] (configuration not stated),99% (active),99.2% (active),99.4% (active),98% (active),98.3% (active),99.2% (active)
Nc1nc(-c2ccccc2)cc(-c2ccc(F)cc2)c1-c1ccc(Cl)cc1,16.9%,-9.2%,20.4%,24.6%,-0.95%,-73.5%
CCOC(=O)NC(C)(C)CC(C)(C)C,-0.6%,-17.6%,-4.7%,11.9%,-18.6%,17.4%
Cc1c(Cl)c2ccccc2n1S(=O)(=O)c1ccccc1,38.1%,-3.55%,31.2%,22.1%,10.5%,21.9%
Cc1cc(=O)[nH]c2ccc(-c3ccc4[nH]c(=O)cc(C)c4c3)cc12,21.4%,-17.2%,31.3%,5.15%,23.1%,18%
O=C(O)CCc1c[nH]c(=S)[nH]1,10%,3.75%,-5.85%,-11.6%,-1.7%,-1.7%
C=C(CN(C)C)C(=O)c1ccc(OC)cc1,7.75%,19%,-3.75%,17.5%,2%,27.2%
CN(C)C(=S)OCC(C)(C)C,-1.45%,-14.8%,-18.3%,-35.3%,3.4%,-23.6%
Cc1ccc(C(=O)NC2CCCCC2)cc1N=NN(C)C,31.4%,-7.55%,18.7%,19.1%,9.45%,-11.4%
O=[N+]([O-])c1cccc([I+]c2cccc([N+](=O)[O-])c2)c1,98.5% (active),95.8% (active),97.7% (active),96.5% (active),97.2% (active),98.2% (active)
COC(=O)C1(C(C)C(=O)c2ccc(Cl)cc2)NC(=S)NC(=O)C1C#N (configuration not stated),0.4%,6.05%,-24.9%,-0.8%,-8.5%,12.7%
O=NN(Cc1ccccc1)NC(=O)c1ccccc1,6.2%,28.1%,8.9%,-8.4%,20.9%,11.2%
OCc1c(CO)c(-c2ccc(Cl)c(Cl)c2)n2c1CCC2,13.4%,2.4%,8.1%,14.9%,-0.2%,51%

Compound,growth inhibition [1],growth inhibition [2],growth inhibition [3],growth inhibition [4],growth inhibition [5],growth inhibition [6]
Cc1ccc2nc(-c3ccc(CSC(=N)N)cc3)oc(=O)c2c1,40.2%,43.5%,45.6%,20.9%,19.1%,42%
O=C(CCCn1ccnc1[N+](=O)[O-])NCCn1ccnc1[N+](=O)[O-],5.95%,9.35%,-9.9%,17.4%,-11.8%,-12.3%
C=CCN=C1NC(=O)C(CC(=O)Nc2ccc(C)cc2)S1 (configuration not stated),-22.6%,-0.25%,0.25%,17.4%,7.05%,7.65%
Cc1ccc(C(=O)O)c(O)c1,11.7%,-1.7%,-14.8%,-13.9%,-26%,-2.5%
COC(=O)/C=C/c1c(=O)c(C(=O)OC)cn2cnc3nc[nH]c3c12,-14.5%,2.35%,-20.6%,-13.3%,-5.9%,-5.8%
C=CC[N+](C)(CC=C)CC[N+](C)(CC=C)CC=C,-15%,1.35%,-14.9%,-43.5%,1.6%,-18.4%
c1ccc(Cc2nnc(Cc3ccccc3)nn2)cc1,10.8%,8.35%,2.7%,7.25%,21.4%,7%
O=C(O)/C=C/C(=O)Nc1cc(Cl)cc2c1-c1c(Cl)cc(Cl)cc1C2O (configuration not stated),83.7% (active),54%,84% (active),-5.45%,11.3%,51.9%
N#Cc1cccc(Nc2ccccc2SSc2ccccc2Nc2cccc(C#N)c2)c1,13.1%,7.6%,17.5%,-7.4%,3.95%,12.8%
CCCCC1CCC(=O)NC1=O (configuration not stated),4.25%,29.6%,5.8%,5.2%,14.7%,1.9%
C=CC(=NC(C)C)N(C)c1ccccc1,5.2%,13.9%,1.7%,-7.9%,26.5%,-1.8%
COc1ccc([N+](=O)[O-])c2ccc(=O)oc12,-9.9%,5.2%,-4.1%,-0.35%,4.75%,9.9%
C1=C(Oc2ccccc2)C2CC1C1CCCC21 (configuration not stated),-7.85%,-21.4%,-2.65%,2.05%,-5.95%,1.85%
CNC(=O)c1cccc([N+](=O)[O-])c1,32.1%,19.8%,21.7%,-31.2%,7.25%,30.2%
COC(=O)C12OCC34C(CC(C(C)=O)C(C)(CC(=O)O)C3C(O)C1O)OC(=O)C(OC(=O)/C=C(\C)C(C)C)C24 (configuration not stated),10%,21.3%,0.15%,9%,7.6%,6.95%
COC(=O)C1(CCC(C)=O)CCC(C)C1=O (configuration not stated),2.55%,-4.5%,1.2%,0.2%,-19.6%,-9.8%
Cc1cc(C)c2cnnn2n1,10.1%,-14.1%,0.6%,15.4%,-21.1%,-2.75%
Cc1occc1C(=S)Nc1ccc(Cl)c(/C=N/OC2CCCC2)c1,13.2%,26.1%,25.1%,30.7%,19.3%,18.8%
CC(C)CC(NC(=O)C(CCC(=O)OCc1ccccc1)NC(=O)OC(C)(C)C)C(=O)NC(COCc1ccccc1)C(=O)NC(Cc1ccccc1)C(=O)O (configuration not stated) (Boc-E(OBn)LS(Bn)F-OH; configuration not given here),-6.65%,-4.8%,-8.05%,6%,13.3%,-10.8%
O=C(O/N=C(\c1ccccc1)C(Br)c1ccccc1)c1ccccc1 (configuration not stated),-2.75%,10.2%,2.9%,-2.05%,8.4%,-2.55%
C=CC(=O)OCCCS(=O)(=O)[O-].C=CC(=O)OCCCS(=O)(=O)[O-].NC1CCCCC1N.[Pt+4],3.05%,-7.75%,-4.25%,37.5%,14.1%,9.75%
